Screens deposited in PubChem by several laboratories.
LEDGF integ inh = blocks HIV-1 LEDGF/p75-dependent DNA integration | AID 743269 | 370,000 tested, 0.64% active | TR-FRET IN-LEDGF/p75 DNA integration, Eu/Cy5 | inhibition, % at 3.7 µM;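 active = inhibition above the screen-wide mean plus 3 SD, cut at about 13% in these data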;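 note: signal is the Cy5 over europium emission ratio at 671 and 618 nm; 0% = plate median of compound wells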
Neddyl block = cullin neddylation inhibition | P61081+Q13564 | TR-FRET cullin neddylation, biochemical | calls only at 25 µM | 360,000 tested, 0.58% active | AID 651699; in the data active = inhibition above about 36%
KLK7 zymogen act = activates the human kallikrein-7 zymogen; P49862; purified proKLK7, EDANS-DABCYL substrate fluorescence; 100% is mature enzyme control, 0% vehicle; activation, % at 7 µM; 370,000 tested, 0.9% active; AID 652039;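 active = activation above the mean of all tested compounds plus 3 SD, computed per campaign excluding outliers beyond control limits, cut at about 13% in these data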
UHRF1 MBD2 ctr = blocks human UHRF1 binding to methylated DNA; Q96T88; UHRF1 binding to methylated oligo, TR-FRET; inhibition, % at 4.4 µM; 370,000 tested, 0.75% active; AID 687016; in the data active = inhibition above about 21%;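 note: UHRF1 SRA domain binding a hemimethylated CpG hairpin DNA probe; 0% = median of test compound wells and 100% = reference inhibitor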
MBD2 DNA inh = blocks human MBD2 binding to methylated DNA. Q9UBB5. TR-FRET, MBD2 binding to methylated oligonucleotide. inhibition, % at 4.4 µM. 370,000 tested, 0.31% active; in the data active = inhibition above about 13%
Target sequence (Q9UBB5 whole entry, looked up): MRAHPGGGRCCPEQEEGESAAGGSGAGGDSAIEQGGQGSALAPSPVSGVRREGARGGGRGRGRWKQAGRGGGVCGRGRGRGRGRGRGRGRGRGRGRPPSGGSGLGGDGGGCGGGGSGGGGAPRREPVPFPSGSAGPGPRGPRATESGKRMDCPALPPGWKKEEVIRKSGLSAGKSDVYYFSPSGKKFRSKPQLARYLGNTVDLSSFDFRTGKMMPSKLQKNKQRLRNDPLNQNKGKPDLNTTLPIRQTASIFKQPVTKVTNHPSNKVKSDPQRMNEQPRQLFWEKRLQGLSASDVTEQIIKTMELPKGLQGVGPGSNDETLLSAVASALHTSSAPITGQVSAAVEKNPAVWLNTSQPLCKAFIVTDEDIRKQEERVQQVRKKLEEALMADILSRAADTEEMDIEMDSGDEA
Rin1-Abl PPI inh = blocks binding of human Rin1 to Abl. AID 588664. P00519+Q13671. 360,000 tested, 0.4% active. TR-FRET Rin1/Abl binding, biochemical. inhibition, % at 7.35 µM; in the data active = inhibition above about 5%, passing the limit was not always enough
Rin1 Abl conf = confirmation of inhibitors of human Rin1-Abl interaction. inhibition, % at 7.35 µM. shares compounds with Rin1-Abl PPI inh. 1,300 tested, 49% active. TR-FRET Rin1-Abl binding, purified proteins
GFP quench = quenches GFP fluorescence, counter-screen for Rin1-Abl inhibitors. inhibitors/quenchers counterscreen. inhibition, % at 6.75 µM. 1,300 tested, 8.5% active. shares compounds with Rin1-Abl PPI inh. AID 602125;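 note: ABL1-eGFP fusion protein alone without its partner RIN1-SBP; 0% = protein with vehicle and 100% = wells lacking protein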
GFP quench DR = quenches GFP in dose response, Rin1-Abl counter-screen | IC50, µM | GFP fluorescence interference/quenching counterscreen | shares compounds with Rin1-Abl PPI inh | 230 tested, under 10 active; call rule not given here;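 note: ABL1-eGFP fusion protein alone without its RIN1 binding partner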
The depositor's hits bear a star; i = inactive; / = not tested or not shown. Sampled rows, rich in hits. Any-hit rate of the full collection: about 3.1%. Cut-off read from the data, not from the text of the source, unless noted: active = inhibition above about 6.5%; inactive = the rest.

SMILES	LEDGF integ inh	Neddyl block	KLK7 zymogen act	UHRF1 MBD2 ctr	MBD2 DNA inh	Rin1-Abl PPI inh	Rin1 Abl conf	GFP quench	others
CC[n+]1c(C)n(C)c2cc(S(=O)(=O)N(C)C)ccc21	2	i	0	0	-4	8.9*	-1	-3
O=C(CCN1C(=O)COc2ccccc21)NCc1cccnc1	-1	i	0	-1	-1	-2	/	/
O=C(C[n+]1ccccc1)N/N=C/c1ccc(Cl)cc1	-2	i	-1	4	1	-4	/	/
CC(C)(N[C@@H](Cc1c[nH]c2ccccc12)C(=O)NCC(c1ccccc1)c1ccccc1)C(=O)NC1CCCCC1	0	/	/	0	1	/	/	/
Oc1ccc(Br)cc1-c1nc2cnccn2c1NC1CCCCC1	-2	/	-15	2	0	-3	/	/
CCOC(=O)[C@@]12CCCC=C1N(CCc1ccc(Cl)cc1)C(=O)[C@H]2CC(=O)NCCCCc1ccccc1	6	/	0	-2	-2	/	/	/
CCCCc1nnc(NC(=O)c2ccc(OCc3c(C)noc3C)cc2)s1	0	i	0	1	-4	17*	28*	0	GFP quench DR=>68
CCn1ccc(C(=O)N2CCN(c3ncccn3)CC2)n1	3	i	0	5	1	7.3*	6.3*	-1
Cc1ccc(CS/C(Nc2ccccc2C)=C(\C#N)C(=O)NCc2ccco2)c(C)c1	2	i	-1	20	6	26*	1	2
N#CC12CCCCC1CC1CCCCC1(C#N)N2Cc1cccnc1 (stereo not drawn)	-2	i	0	2	1	53*	92*	-1	GFP quench DR=>68
COc1ccc(OC)c(NC(=O)CC2C(=O)NCCN2C(=O)Nc2cccc(Cl)c2)c1 (stereo not drawn)	1	i	0	-1	1	9.2*	13*	1
CCN(CC)S(=O)(=O)c1cc(C(=O)n2cccn2)c(Cl)cc1Cl	-1	i	0	8	2	-3	/	/
CC(NC(=O)CCCc1nnc2n(C)c(=O)c3sccc3n12)c1ccccc1 (stereo not drawn)	3	i	0	0	4	-1	/	/
O=C(CC1SCCNC1=O)Nc1cccc(Cl)c1 (stereo not drawn)	-2	i	0	-1	8	9.6*	19*	0	GFP quench DR=>68
C/C(=N\Nc1ccc(Cl)c(C(=O)O)c1)c1cccs1	3	i	0	17	2	-2	/	/
CN(C)c1ncnc2c1ncn2[C@H]1CN(Cc2ccc(Cl)cc2)C[C@@H](CO)O1	4	i	-1	0	0	6.9*	3	-3
CCOC(=O)Cn1nc(C)cc1NC(=O)c1cccnc1	0	i	0	2	-2	3	/	/
COC(=O)c1ccc(COC(=O)c2ccc(CO)cc2)o1	-1	i	0	1	1	7.3*	6	-1
OCC1(CCOc2ccccc2)CCN(Cc2ccncc2)CC1	-2	i	0	1	3	12*	12*	-2
N#Cc1c(SCC(=O)Nc2ccccc2C(F)(F)F)sc2c(O)cc(=O)[nH]c12	9	i	-1	31*	13	2	/	/
COC(=O)[C@@H](Cc1ccc(O)cc1)NC(=O)[C@H]1O[C@@H](n2cnc3c(=O)[nH]c(N)nc32)[C@H](O)[C@@H]1O	-2	/	0	0	0	/	/	/
Cc1ccc(NC(=O)C2(C)CCN2C(=O)Cc2ccc(C(C)C)cc2)cc1 (stereo not drawn)	4	i	0	1	-1	-10	/	/
COC(=O)c1ccc(COC(=O)C23CC4CC(CC(O)(C4)C2)C3)o1	0	i	-5	-1	0	20*	17*	1	GFP quench DR=>68
